From PubChem BioAssay AID1851 (National Center for Advancing Translational Sciences (NCATS), 2009) come the findings set out here.

The structures appear in SMILES notation. In all, about 16,000 compounds went through this assay and about 5,100 (32%) were called active. Another 25% or so got no clear call; they are omitted. Some of the results follow. A number with no mark means an inactive call. Calls follow the shape of the dose curve; as a rule, active = well fitted curve in the direction sought with a large enough effect; inconclusive = small, poorly fitted or top-dose-only effect, or effect the other way; inactive = no such curve, though single readings can be large or run the other way.
% is scaled to controls: 0 for no effect and ±100 for the full control effect.

This assay deals with Cytochrome P450 3A4 (Homo sapiens) (UniProt P08684). The assay is described as follows: Cytochrome panel assay with activity outcomes. The settings on record: recombinant CYP, pro-luciferin dealkylation, luminescence, p450-cyp3a4; series mostly up to 57.1 µM; activity, negative = inhibition: at the top concentration.
Cytochrome P450 3A4 (Homo sapiens), sequence (P08684 whole entry, looked up): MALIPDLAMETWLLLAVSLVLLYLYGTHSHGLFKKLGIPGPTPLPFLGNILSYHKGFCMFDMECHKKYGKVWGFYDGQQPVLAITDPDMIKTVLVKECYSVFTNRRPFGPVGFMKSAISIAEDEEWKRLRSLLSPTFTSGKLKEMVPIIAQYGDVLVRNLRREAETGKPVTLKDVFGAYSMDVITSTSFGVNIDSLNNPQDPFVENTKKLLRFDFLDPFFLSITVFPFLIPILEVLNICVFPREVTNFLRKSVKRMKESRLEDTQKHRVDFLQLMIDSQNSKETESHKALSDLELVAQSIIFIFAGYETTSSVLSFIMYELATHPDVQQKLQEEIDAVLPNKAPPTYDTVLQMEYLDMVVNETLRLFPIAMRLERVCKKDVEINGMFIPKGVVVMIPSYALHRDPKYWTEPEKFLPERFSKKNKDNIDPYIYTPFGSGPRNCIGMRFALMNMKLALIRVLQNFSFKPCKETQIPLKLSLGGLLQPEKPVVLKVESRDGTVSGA
As for `COC(=O)[C@@H]1[C@@H](O)[C@]2(O)c3ccccc3O[C@]2(c2ccccc2)[C@H]1c1ccccc1`, the activity, negative = inhibition is -17.3% [at 11.4 µM]. Usually AC50 stands for the midpoint of the concentration-response curve, whichever way the signal moves. On to `Cc1cnc(CNc2nc(-c3ccccc3C(F)(F)F)nc3ccccc23)cn1`, for which the AC50 is 5.01 µM (active). Take `Cc1ccc(C(=O)O)cc1N1C(=O)c2cccc3cc(Br)cc(c23)C1=O`: the “activity, negative = inhibition” value was 19.6% [at 2.29 µM]. With `CN1CCN(c2ccc([N+](=O)[O-])cc2C(=O)N2CCOCC2)CC1`, the “activity, negative = inhibition” value is -0.527%. Turning to `Cc1cc(C)n(-c2nc(NC(C)(C)C)nc(NC(C)(C)C)n2)n1`, the “activity, negative = inhibition” value was -7.85%. On to `C/C(=N\OC(=O)c1ccccc1)c1cc(-c2ccc(Cl)cc2)no1`, for which the “activity, negative = inhibition” value is -1.98%. Regarding `COc1ccc(-c2coc3cc4oc(=O)cc(C)c4cc23)cc1F`, the “activity, negative = inhibition” value was -6.07%. With `CN(C)CCCNC(=O)CCc1nc2ccccc2c(=O)[nH]1`, the “activity, negative = inhibition” value was -18.4%. As to `C[C@H](CO)NC(=O)[C@@H]1C[C@H]1[C@@H](NP(=O)(c1ccccc1)c1ccccc1)c1ccccc1`, the AC50 is 12.6 µM (active).

As to `Cc1cc(C)cc(NC(=O)CCc2nc3ccccc3[nH]2)c1`, the concentration at half-maximal activity (AC50) is 2.82 µM (active). For the molecule `COc1ccc(C(=O)N/N=C2/C(=O)c3c(C)cc(C)cc3CC2(C)C)cc1`, the AC50 was 3.16 µM (active). As to `CNC(=S)NNC(=O)COc1ccccc1C`, the “activity, negative = inhibition” value was -15%. Still for that read-out and setting: the result for `Cc1ccc(Cl)cc1-n1c(=O)cc(N2CC(C)OC(C)C2)[nH]c1=O` (stereo not drawn) reads -17%; that for `O=S(=O)(O)c1ccc(-c2nnc(-c3ccccn3)nc2-c2ccc(S(=O)(=O)O)o2)o1`, 6.48% [at 11.4 µM]. In the case of `CC(=O)NCCNc1ncncc1-c1ccccc1C`, the AC50 is 2.51 µM (active). With `CN(C)c1ccc(-c2cc(NCc3cccnc3)ncn2)cc1`, the AC50 was 3.16 µM (active). As to `N#Cc1cccc(-c2nccc(NCc3cccs3)n2)c1`, the AC50 is 10 µM (active). Regarding `Cc1n[nH]c(=O)[nH]c1=O`, the activity, negative = inhibition is -9.3% [at 25.6 µM]. On to `COc1ccccc1NC(=O)Cn1cncc1-c1ccc([N+](=O)[O-])cc1`, for which the AC50 is 14.1 µM (active). For `CN1CCC2(CC1)CCN(C(=O)c1ccncc1)CC2`, the “activity, negative = inhibition” value is -7.59%. On to `COc1cccc(NC(=S)NNC(=O)C(C)n2nc(C)c([N+](=O)[O-])c2C)c1` (stereo not drawn), for which the activity, negative = inhibition is -29.4% [at 2.29 µM]. For the molecule `COc1ccc(C(C(=O)NC2CCCCC2)N2CCC3(CC2)OCCO3)cc1` (stereo not drawn), the AC50 is 4.47 µM (active). Take `Cc1noc(C)c1-c1ccc2ncnc(NCc3ccccc3)c2c1`: the AC50 is 10 µM (active). Regarding `NS(=O)(=O)c1cc2c(cc1Cl)N[C@@H](CC1CCCC1)NS2(=O)=O`, the activity, negative = inhibition is -28% [at 25.6 µM]. As for `CC(=O)N(CC(=O)O)c1ccccc1C(=O)O`, the “activity, negative = inhibition” value was -0.567%.

On to `CC(=O)SCC[N+](C)(C)C`, for which the “activity, negative = inhibition” value was -4.83%. In the case of `COc1ccc(CNc2ccnc(-c3ccc(C(=O)N(C)C)cc3)n2)c(OC)c1`, the AC50 is 3.98 µM (active).

`CCc1c(O)nc(SCC(=O)NC(C)(C)C)n(-c2ccccc2)c1=O`: the activity, negative = inhibition was -1.41% [at 2.29 µM].

As for `COc1ccccc1CCn1c(=O)c(-c2cc(F)cc(F)c2)nc2cncnc21`, the AC50 is 0.398 µM (active). With `O=C(CNC(=O)c1cccs1)NCC(=O)OCc1ccc(Cl)cc1Cl`, the AC50 was 7.08 µM (active). For `Cc1cc(=O)c2cc(Cl)ccc2[nH]1`, the “activity, negative = inhibition” value was -16.9%. As for `O=C(CCn1c(=O)[nH]c2ccsc2c1=O)Nc1ccc(F)c(F)c1`, the “activity, negative = inhibition” value was 10.8%. On to `Cc1nc2cnc(N(C)C)nc2n(-c2ccccc2)c1=O`, for which the “activity, negative = inhibition” value is -22.1%. Consider `CCOC(=S)NC(=O)c1sc2ccccc2c1Cl`, for which the “activity, negative = inhibition” value was -1.55%. Consider `Cc1cccc(CNc2cc(-c3ccc(C(=O)N(C)C)cc3)ncn2)c1`, for which the AC50 was 3.16 µM (active). Turning to `C=C(C)C1CC=C(C)/C(=N/NC(=O)c2ccc(NC(=O)c3cccc(C)c3)cc2)C1` (stereo not drawn), the AC50 is 12.6 µM (active).

`COc1cccc(-c2ccc3ncnc(NC4CC4)c3c2)c1`: the AC50 is 2 µM (active). Still for that read-out and setting: the result for `O=C(Nc1cccc(F)c1)N1CCCC2(CCN(C(=O)c3ccncc3)CC2)C1` reads 6.31 µM (active); that for `Cc1ccccc1-c1ccc2ncnc(N3CCN(C)CC3)c2c1`, 3.98 µM (active); that for `CCC/C=C(\CCC)C(NC(=O)c1cccs1)c1ccc(C(=O)OC)cc1` (stereo not drawn), 1.26 µM (active). On to `O=C(c1cc(C(F)(F)F)cc(C(F)(F)F)c1)N1CCC2(CC1)CN(c1ccccn1)C2`, for which the “activity, negative = inhibition” value was -15.9%.

Turning to `CCc1ccc(NC(=S)N2CCN(c3cccc(C(F)(F)F)c3)CC2)cc1`, the “activity, negative = inhibition” value is -10.7%. Turning to `CCN(CC)c1nc2ccccc2[nH]1`, the AC50 entry is “inactive”. As for `CC(C)[C@H](N)c1nnc(SCc2ccc(Cl)cc2)o1`, the AC50 is 1.58 µM (active). The same measure, in the same setting: to `Cc1nc(SC(C(=O)c2ccccc2)c2ccccc2)n[nH]1` (stereo not drawn) belongs 7.08 µM (active). With `COCc1cc(=O)[nH]c2cc(NC(=O)C(F)(F)F)c(C)cc12`, the activity, negative = inhibition was -1.96% [at 11.4 µM]. For the molecule `O=c1c(C=Nc2ccc(Oc3ccccc3)cc2)c[nH]n1-c1cccc(Cl)n1`, the “activity, negative = inhibition” value was -25.6%.

Consider `CN(C(=O)c1ccncc1)c1ccccc1`, for which the activity, negative = inhibition was -11.8% [at 11.4 µM].
